{"source": "PubChem BioAssay (NCI)", "note": "The panel holds about 83,000 compounds, 20% with a hit somewhere; the sample as a whole holds those more often.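 Note: values are percent growth. 100 is the growth of untreated cells, values between 100 and 0 indicate rising inhibition; between -100 and 0 indicates cell death.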 Active and inactive are the calls of the source. How the source made its calls: active means growth percent below 10; inactive means the rest."}
{"test_system": "HL-60(TB) leukemia", "assay": "NCI-60 one-dose screen, 48 h (100 = growth as untreated, 0 = no growth, -100 = all killed)", "settings": "10 µM unless noted"}
{"smiles": "CN=C(N)N/N=C(\\C)c1ccc2c(c1)Cc1ccccc1-2", "growth": "-50.3% (active)"}
{"smiles": "C[C@@H]1C(=O)N(C[C@H](Cc2ccccc2)NC(=O)OCc2ccccc2)[C@]1(Cc1ccccc1)C(=O)OC(C)(C)C", "growth": "81.5% (inactive)"}
{"smiles": "CCOC(CN=Cc1cc(C)c2[nH]c3ccccc3c2c1C)OCC", "growth": "76.6% (inactive)"}
{"smiles": "O=C(N/N=C\\c1ccccc1S(=O)(=O)O)N/N=C/c1ccccc1S(=O)(=O)O", "growth": "91.7% (inactive)"}
{"smiles": "COc1ccc(/C(=C/c2ccc3ccccc3c2)c2nn[nH]n2)cc1OC", "growth": "-1.21% (active)"}
{"smiles": "CC1=NN(c2cccc(Cl)c2)C(=O)/C1=C\\c1cn(-c2nc(N3CCOCC3)nc(N3CCOCC3)n2)c2ccccc12", "growth": "99.1% (inactive)"}
{"smiles": "CCOc1ccccc1C(=O)N1CCN(c2cc(Cl)cc(Cl)c2)CC1", "growth": "-59% (active)"}
{"smiles": "CNC(=S)N/N=C/CSC/C=N/NC(=S)NC", "growth": "85% (inactive)"}
{"smiles": "O=C(Nc1cnn2ccc(N3CCC[C@@H]3c3cc(F)ccc3F)nc12)N1CC[C@H](O)C1", "growth": "126% (inactive)"}
{"smiles": "CSc1nc2c(c(=O)[nH]1)N=C1c3ccccc3C(=O)C1C(c1ccc(F)cc1)N2", "note": "(stereo not given)", "growth": "91.4% (inactive)"}
{"smiles": "CC(=O)Oc1ccc(/C(=C(\\C)c2ccc(Cl)cc2)c2ccc(OCCN3CCCCC3)cc2)cc1", "growth": "27.4% (inactive)"}
{"smiles": "O=c1cc(/C(=C2/C=CC=N2)c2ccc[nH]2)c2cc(Cl)ccc2o1", "growth": "85.2% (inactive)"}
{"smiles": "Cc1ccc(NC(=O)c2sc3nc(C)c(C(=O)c4ccccc4)cc3c2N)cc1", "growth": "84.2% (inactive)"}
{"smiles": "Cn1c(-c2c(N)n(Cc3cccnc3)c3nc(C#N)c(C#N)nc23)nc2ccccc21", "growth": "50.3% (inactive)"}
{"smiles": "COc1cc(-c2nn(-c3ccc(NC(=O)Nc4ccc(Cl)c(C(F)(F)F)c4)cc3)cc2-c2ccncc2)ccc1Cl", "growth": "1.53% (active)"}
{"smiles": "COc1cc2c(c(O)c1Br)C(=O)c1c(O)cc(C[C@H](C)O)cc1[C@H]2[C@H]1c2cc(C[C@H](C)O)cc(O)c2C(=O)c2c1cc(OC)c(Br)c2O", "growth": "-28% (active)"}
{"smiles": "N=C(N)c1ccc(-c2ccc(-c3ccc(Cl)cn3)s2)cc1", "growth": "-45.8% (active)"}
{"smiles": "C=C1CC2(OC1=O)C(=O)N(C)c1ccc(I)cc12", "note": "(stereo not given)", "growth": "-56.5% (active)"}
{"smiles": "COc1cc(OC)c(NC(=O)n2ncc3cc(Nc4ncnc5ccccc45)ccc32)cc1Cl", "growth": "82.9% (inactive)"}
{"smiles": "O=c1oc2ccccc2cc1-c1nn(-c2ccccc2)cc1-c1nn[nH]n1", "growth": "96.8% (inactive)"}
{"smiles": "CC(=O)NC(N)=S", "growth": "70.8% (inactive)"}
{"smiles": "Nc1ccc(-c2cc3c(Nc4ccc(Oc5cccc(C(F)(F)F)c5)c(Cl)c4)ncnc3s2)cc1", "growth": "54.9% (inactive)"}
{"smiles": "CCOC(=O)C1=NN(c2ccccc2)C2=NC(=O)/C(=C\\c3cn(-c4ccccc4)nc3-c3cc4ccccc4o3)C(=O)N12", "growth": "76.4% (inactive)"}
{"smiles": "O=C(CI)NC(=O)NC(=O)NCc1ccccc1", "growth": "-10.5% (active)"}
{"smiles": "c1ccc(Cc2ccccc2)cc1", "growth": "112% (inactive)"}
{"smiles": "CCCCN1CCN(c2ccc3nc(-c4ccc5nc(-c6ccc(C(F)(F)F)cc6)[nH]c5c4)[nH]c3c2)CC1", "growth": "-58.7% (active)"}
{"smiles": "Cc1cc(C)n(C(=O)c2nn(-c3ccc(Cl)cc3)cc2O)n1", "growth": "39.8% (inactive)"}
{"smiles": "N#Cc1cc(-c2cc3ccccc3o2)oc1N", "growth": "-49.3% (active)"}
{"smiles": "CC/C=C\\C[C@H](O)C/C=C1/C(=O)C=C[C@@H]1C/C=C\\CCCC(=O)OC(C)C", "growth": "-38.3% (active)"}
{"smiles": "C=C(C)C(C(=O)OCC)(C(=O)OCC)C(C)C", "growth": "118% (inactive)"}
{"smiles": "CCC(=O)C(CC)c1cccc(OC)c1", "note": "(stereo not given)", "growth": "97.5% (inactive)"}
{"smiles": "COc1cc(OC)cc(N2CCN(C(=O)Nc3nc4cc(F)ccc4nc3OC)CC2)c1", "growth": "-17% (active)"}
{"smiles": "NCCNc1nc2ccccc2c2c(=O)c3cc(F)cc(Cl)c3sc12", "growth": "-42.8% (active)"}
{"smiles": "COc1ccccc1N1CCN(CCCOc2ccc(OCCCN3CCN(c4ccccc4OC)CC3)c(C(=O)c3cc(OC)c(OC)c(OC)c3)c2)CC1", "growth": "101% (inactive)"}
{"smiles": "C=C1c2c(C)nn(-c3ccc(S(N)(=O)=O)cc3)c2N(C)C23CC1C1(C)c4c(C)nn(-c5ccc(S(N)(=O)=O)cc5)c4N(C)C(C)(CC12)C3", "note": "(stereo not given)", "growth": "8.58% (active)"}
{"smiles": "Nc1nc(-c2ccnc(Cl)c2)nn1-c1nc2ccccc2s1", "growth": "107% (inactive)"}
{"smiles": "CN(C)c1ccc(N=Nc2ccc3ccccc3c2)cc1", "growth": "61.6% (inactive)"}
{"smiles": "CCCC(C)c1cc(Cc2cc(Cl)cc(Cl)c2O)c(O)c(Cc2cc(Cl)cc(Cl)c2O)c1", "note": "(stereo not given)", "growth": "4.98% (active)"}
{"smiles": "Clc1nc(-c2cccnc2)nc2sc3c(c12)CCCCCC3", "growth": "102% (inactive)"}
{"smiles": "O=C(CSc1ncc(-c2ccccc2)n1-c1ccccc1)Nc1ccc(-c2nc3ccccc3s2)cc1", "growth": "100% (inactive)"}
